Experimental data as given in PubChem BioAssay AID1159580 (chemical genetic matrix, 2015).
“And” between values parts separate entries of the source, which are not always exact repeats. Equal values may be shown once. Hit rate of the full screen: of about 5,500 compounds, about 2,000 (36%) were called active. Not shown: some 18% with an inconclusive outcome. No stated cut-off is given here; in the data, active means normalized growth mostly below about 0.91 (no sharp cut-off); inconclusive means no clear call, values can overlap the other calls; inactive means mostly above about 0.92. The list shows a part of the results.

Experiment: chemical genetic growth profiling, strain panel (AID 1159580);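 further: tested at 20 µM; growth read once vehicle control cultures reached saturation at 30 °C; 1 = growth at the plate median or of vehicle wells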
Conditions: growth OD

Measured: normalized growth

NCCc1ccc(O)cc1
active: S. cerevisiae deletion strains, locus YNL248C, strain rpa49, stronger effect = lower value 0.856
inactive: S. cerevisiae deletion strains, locus YJR075W, strain HOC1, stronger effect = lower value 1.01 | S. cerevisiae deletion strains, locus YKL009W, strain mrt4, stronger effect = lower value 0.992 | S. cerevisiae deletion strains, locus YKL068W, stronger effect = lower value 0.994 | S. cerevisiae deletion strains, locus YKL085W, strain MDH1 (second series), stronger effect = lower value 0.996 | S. cerevisiae deletion strains, locus YKL085W, strain MDH1, stronger effect = lower value 0.996 | S. cerevisiae deletion strains, locus YKL160W, strain elf1, stronger effect = lower value 1.01 | S. cerevisiae deletion strains, locus YKL190W, strain CNB1, stronger effect = lower value 1.01 | S. cerevisiae deletion strains, locus YKR001C, strain vps1, stronger effect = lower value 0.978 | S. cerevisiae deletion strains, locus YKR026C, strain gcn3, stronger effect = lower value 0.972 | S. cerevisiae deletion strains, locus YKR091W, strain srl3, stronger effect = lower value 0.986 | S. cerevisiae deletion strains, locus YLL001W, strain dnm1, stronger effect = lower value 0.982 | S. cerevisiae deletion strains, locus YLL026W, stronger effect = lower value 0.985 | S. cerevisiae deletion strains, locus YLL041C, strain sdh2, stronger effect = lower value 0.978 | S. cerevisiae deletion strains, locus YLR027C, strain aat2, stronger effect = lower value 0.984 | S. cerevisiae deletion strains, locus YLR039C, strain RIC1, stronger effect = lower value 1.02 | S. cerevisiae deletion strains, locus YLR058C, strain SHM2, stronger effect = lower value 1.01 | S. cerevisiae deletion strains, locus YLR102C, strain apc9, stronger effect = lower value 0.999 | S. cerevisiae deletion strains, locus YLR113W, strain HOG1, stronger effect = lower value 0.973 | S. cerevisiae deletion strains, locus YLR221C, strain rsa3, stronger effect = lower value 0.951 | S. cerevisiae deletion strains, locus YLR258W, strain gsy2, stronger effect = lower value 0.985 | S. cerevisiae deletion strains, locus YLR262C, strain YPT6 (second series), stronger effect = lower value 0.976 | S. cerevisiae deletion strains, locus YLR262C, strain YPT6, stronger effect = lower value 1.02 | S. cerevisiae deletion strains, locus YLR268W, strain sec22, stronger effect = lower value 0.993 | S. cerevisiae deletion strains, locus YLR320W, strain mms22, stronger effect = lower value 0.962 | S. cerevisiae deletion strains, locus YLR330W, strain CHS5, stronger effect = lower value 1.01 | S. cerevisiae deletion strains, locus YLR342W, strain FKS1 (second series), stronger effect = lower value 1 | S. cerevisiae deletion strains, locus YLR342W, strain FKS1, stronger effect = lower value 0.98 | S. cerevisiae deletion strains, locus YLR357W, strain rsc2, stronger effect = lower value 0.956 | S. cerevisiae deletion strains, locus YLR370C, strain arc18, stronger effect = lower value 0.984 | S. cerevisiae deletion strains, locus YLR371W, strain rom2, stronger effect = lower value 0.981 | S. cerevisiae deletion strains, locus YLR384C, strain iki3, stronger effect = lower value 0.958 | S. cerevisiae deletion strains, locus YLR418C, strain cdc73, stronger effect = lower value 1.02 | S. cerevisiae deletion strains, locus YML016C, strain PPZ1, stronger effect = lower value 1 | S. cerevisiae deletion strains, locus YML032C, strain rad52, stronger effect = lower value 1.02 | S. cerevisiae deletion strains, locus YML120C, strain ndi1, stronger effect = lower value 0.994 | S. cerevisiae deletion strains, locus YML124C, strain tub3, stronger effect = lower value 1 | S. cerevisiae deletion strains, locus YMR058W, strain fet3, stronger effect = lower value 0.973 | S. cerevisiae deletion strains, locus YMR078C, strain ctf18, stronger effect = lower value 0.99 | S. cerevisiae deletion strains, locus YMR125W, strain sto1, stronger effect = lower value 0.989 | S. cerevisiae deletion strains, locus YMR129W, stronger effect = lower value 0.973 | S. cerevisiae deletion strains, locus YMR205C, strain PFK2, stronger effect = lower value 1.01 | S. cerevisiae deletion strains, locus YMR223W, strain ubp8, stronger effect = lower value 1.01 | S. cerevisiae deletion strains, locus YMR231W, strain pep5, stronger effect = lower value 0.97 | S. cerevisiae deletion strains, locus YMR263W, strain SAP30, stronger effect = lower value 1.01 and 1 | S. cerevisiae deletion strains, locus YMR307W, strain GAS1, stronger effect = lower value 0.979 and 1.01 | S. cerevisiae deletion strains, locus YNL067W, strain RPL9B, stronger effect = lower value 1.01 | S. cerevisiae deletion strains, locus YNL071W, strain lat1, stronger effect = lower value 0.989 | S. cerevisiae deletion strains, locus YNL153C, strain GIM3, stronger effect = lower value 1.01 and 1.04 | S. cerevisiae deletion strains, locus YNL175C, strain NOP13, stronger effect = lower value 1.03 | S. cerevisiae deletion strains, locus YNL183C, strain NPR1, stronger effect = lower value 0.953 | S. cerevisiae deletion strains, locus YNL197C, strain WHI3, stronger effect = lower value 1 | S. cerevisiae deletion strains, locus YNL209W, strain ssb2, stronger effect = lower value 1 | S. cerevisiae deletion strains, locus YNL224C, strain SQS1, stronger effect = lower value 1 | S. cerevisiae deletion strains, locus YNL233W, strain BNI4, stronger effect = lower value 1 | S. cerevisiae deletion strains, locus YNL250W, strain rad50, stronger effect = lower value 0.995 | S. cerevisiae deletion strains, locus YNL271C, strain bni1, stronger effect = lower value 0.993 | S. cerevisiae deletion strains, locus YNL298W, strain CLA4, stronger effect = lower value 1 | S. cerevisiae deletion strains, locus YNL307C, strain MCK1, stronger effect = lower value 1.02 | S. cerevisiae deletion strains, locus YNL322C, strain KRE1 (second series), stronger effect = lower value 0.992 | S. cerevisiae deletion strains, locus YNL322C, strain KRE1, stronger effect = lower value 1 and 0.993 | S. cerevisiae deletion strains, locus YNR049C, strain mso1, stronger effect = lower value 0.98 | S. cerevisiae deletion strains, locus YNR052C, strain pop2, stronger effect = lower value 0.988 | S. cerevisiae deletion strains, locus YOL012C, strain htz1 0.829 | S. cerevisiae deletion strains, locus YOL147C, strain pex11, stronger effect = lower value 1 | S. cerevisiae deletion strains, locus YOR001W, strain rrp6, stronger effect = lower value 0.927 | S. cerevisiae deletion strains, locus YOR061W, strain CKA2, stronger effect = lower value 1.01 | S. cerevisiae deletion strains, locus YOR069W, strain VPS5, stronger effect = lower value 1 | S. cerevisiae deletion strains, locus YOR070C, strain gyp1, stronger effect = lower value 0.963 | S. cerevisiae deletion strains, locus YOR080W, strain dia2, stronger effect = lower value 0.968 | S. cerevisiae deletion strains, locus YOR083W, strain WHI5 (second series), stronger effect = lower value 1.03 | S. cerevisiae deletion strains, locus YOR083W, strain WHI5, stronger effect = lower value 1.01 | S. cerevisiae deletion strains, locus YOR106W, strain vam3, stronger effect = lower value 1.02 | S. cerevisiae deletion strains, locus YOR136W, strain idh2, stronger effect = lower value 0.996 | S. cerevisiae deletion strains, locus YOR144C, strain elg1, stronger effect = lower value 0.992 | S. cerevisiae deletion strains, locus YOR184W, strain ser1, stronger effect = lower value 1 | S. cerevisiae deletion strains, locus YOR231W, strain MKK1, stronger effect = lower value 0.963 | S. cerevisiae deletion strains, locus YOR265W, strain rbl2, stronger effect = lower value 1 | S. cerevisiae deletion strains, locus YOR270C, strain vph1, stronger effect = lower value 0.964 | S. cerevisiae deletion strains, locus YOR290C, strain snf2, stronger effect = lower value 1 | S. cerevisiae deletion strains, locus YOR316C, strain cot1, stronger effect = lower value 1 | S. cerevisiae deletion strains, locus YPL051W, strain arl3, stronger effect = lower value 0.987 | S. cerevisiae deletion strains, locus YPL055C, strain LGE1, stronger effect = lower value 1.01 | S. cerevisiae deletion strains, locus YPL078C, strain atp4, stronger effect = lower value 0.997 | S. cerevisiae deletion strains, locus YPL106C, strain sse1, stronger effect = lower value 0.987 | S. cerevisiae deletion strains, locus YPL240C, strain hsp82, stronger effect = lower value 0.976 | S. cerevisiae deletion strains, locus YPL241C, strain CIN2, stronger effect = lower value 1.01 and 1 | S. cerevisiae deletion strains, locus YPL256C, strain CLN2, stronger effect = lower value 0.953 | S. cerevisiae deletion strains, locus YPR119W, strain clb2, stronger effect = lower value 0.992 | S. cerevisiae deletion strains, locus YPR141C, strain kar3, stronger effect = lower value 0.996 | S. cerevisiae deletion strains, locus YPR163C, strain tif3, stronger effect = lower value 1.01 | S. cerevisiae deletion strains, locus YPR167C, strain met16, stronger effect = lower value 1.01 | S. cerevisiae deletion strains, strain wtn01, stronger effect = lower value 0.984 | S. cerevisiae strains, strain wild type, stronger effect = lower value 1
